Here are results for 35 compounds from PubChem BioAssay.

The test concerns the target Carbonic anhydrase 2 (Homo sapiens) (UniProt P00918). The experiment in a line: CAII small-molecule binders, profiling panel, biochemical, small-molecule microarray, Alexa647-labelled CAII (AID 1122). The settings on record: CAII-A647 binding fluorescence, higher = more signal.
As to `COC(=O)[C@@H]1N=C(c2ccc(OCCCO)cc2)O[C@@H]1C`, the composite z-score was -0.153.

The compound `C=C[C@H]1C(C(=O)OCC)=CC[C@@H](c2ccccc2)N1S(=O)(=O)c1ccc(C)cc1` displayed a composite z-score of 0.627.

As for `CC(c1ccccc1)C(O)C1C=CC2C(=O)N(C)C(=O)C2N1Nc1ccccc1` (stereo not given), the composite z-score was determined as 0.601.

`NC(=O)NCC#Cc1ccc2c(c1)[C@]1(C(=O)N2)[C@H](c2ccccc2OCCO)N2[C@H](c3ccccc3)[C@H](c3ccccc3)OC(=O)[C@H]2[C@@H]1C(=O)NC[C@H](O)c1ccccc1` gave a composite z-score of 0.582.

`CCCCC[C@H]1OC[C@@]23C=C(Br)[C@@H](CC12)[C@@]1(CO1)C3=O` (stereo not given in full) gave a composite z-score of -0.174.

For the compound `CCC#CCN(Cc1ccccc1Br)[C@H](/C=C/C1CC1)[C@@H](O)Cc1ccccc1`, the composite z-score is -0.458.

On to `COC(=O)C(CC#Cc1ccc2c(c1)[C@]1(C(=O)N2)[C@H](c2ccc(O)cc2)N2[C@H](c3ccccc3)[C@H](c3ccccc3)OC(=O)[C@H]2[C@@H]1C(=O)NC[C@H](O)c1ccccc1)C(=O)OC`, for which the composite z-score turned out to be 0.553.

`CCCCC(O)C1C=CC2C(=O)N(C)C(=O)C2N1N(c1ccccc1)c1ccccc1` (stereo not given) came in with a composite z-score of 0.797.

For `O=C1[C@H]2C=C(I)[C@H](C[C@@H]2OCCOCCO)[C@@]12CO2`, the composite z-score is -0.0167.

Compound `C=CC[C@]1(C(=O)N2CCCCC2)N=C(c2ccc(OCCCO)cc2)O[C@H]1c1ccccc1CN=[N+]=[N-]` gave a composite z-score of 0.69.

Take `COC(=O)[C@@]1(Cc2ccc(OC)cc2)[C@H]2c3cc(C(=O)N4CCCC4)n(CCO)c3C[C@H]2CN1C(=O)c1ccccc1`: the composite z-score stood at 0.847.

Take `C=CC[C@]1(C(=O)N2CCOCC2)COC(c2ccc(OCCCO)cc2)=N1`: the composite z-score was 0.777.

With `CN(C)C(=O)[C@]1(CCC(=O)OC(C)(C)C)N=C(c2ccc(OCCCO)cc2)O[C@@H]1c1ccccc1CN=[N+]=[N-]`, the composite z-score is 0.673.

Turning to `CO[C@H]1O[C@H](CO)[C@@H](OC(=O)Nc2ccc3c(c2)OCO3)[C@H](OC(=O)Nc2ccc3c(c2)OCO3)[C@@H]1OC(=O)Nc1ccc2c(c1)OCO2`, the composite z-score worked out at 0.572.

`C=C[C@@H](OC)[C@H](OC(=O)Nc1ccc(OC)cc1)c1ccc(O)c(F)c1` displayed a composite z-score of 0.268.

As for `COC(=O)c1c(CC[C@@H](CO)NC(=O)N[C@@H](C)Cn2cc(-c3ccccn3)nn2)oc(C(C)=O)c1C(=O)OC`, the composite z-score worked out at 0.708.

For `CCCC[C@@H](O)C1=C(COC)C[C@H]2C(=O)N(Cc3ccccc3)C(=O)[C@H]2[C@H]1CO`, the composite z-score is 0.0793.

`CCCN1C(=O)[C@]2(Cc3ccccc31)N=C(c1ccc(OCCCO)cc1)O[C@@H]2c1ccccc1` had a composite z-score of 0.625.

`CCOC(=O)C[C@H]1[C@H](OC(=O)c2ccc(C(=O)c3ccccc3)cc2)[C@@H](NC(=O)C2CCCCC2)c2cc(OCCCO)ccc2N1C(=O)c1ccc2ccccc2n1` returned a composite z-score of 0.0738.

Compound `COc1cccc(C)c1NC(=O)O[C@H]1[C@H](OC(=O)Nc2ccc3c(c2)OCO3)[C@@H](OC(=O)Nc2ccc3c(c2)OCO3)[C@@H](OC)O[C@@H]1CO` showed a composite z-score of 0.43.

As for `CC(C)(C)OC(=O)COc1cccc(C(=O)CCN2CCOCC2)c1`, the composite z-score was -0.382.

Compound `CC(C)NC(=O)[C@@]1(C)c2ccccc2C(=O)N(Cc2ccc(OC(F)(F)F)cc2)[C@H]1c1ccc(CO)cc1` showed a composite z-score of 0.607.

`COc1cc2c(cc1O)C(c1cccs1)N(Cc1cc3c(cc1Br)OCO3)CC2` (stereo not given) displayed a composite z-score of 0.723.

The compound `CCCCNC(=O)c1ccc(C#CC(C)(C)C)c(OC(C)=O)c1` came in with a composite z-score of 0.728.

For `CCCC1(C(=O)OC)C=C2C(=C(C)C(=O)C2C)CN1` (stereo not given), the composite z-score turned out to be 0.664.

For `O=C(C1N=C(c2ccc(OCCCO)cc2)N(c2ccccc2)O1)N1CCCCC1` (stereo not given), the composite z-score was determined as 0.718.

Consider `CCCCN1CC=CC23O[C@@H]4/C=C\CCC(C)OC(=O)C4[C@H]2C(=O)N(CCCO)[C@@H]3C1=O` (stereo not given in full), for which the composite z-score was found to be 0.283.

`Cc1ccc(S[C@]2(C(=O)NCC(F)(F)F)CC(=O)N(Cc3cc(C(F)(F)F)cc(C(F)(F)F)c3)[C@@H]2c2ccc(CO)cc2)cc1` came in with a composite z-score of 0.802.

`COC(=O)[C@@]1(Cc2ccc(F)cc2)[C@H]2c3cc(C(=O)N(C)C)n(CCc4ccc(OC)c(Br)c4)c3C[C@H]2CN1C(=O)c1ccccc1` gave a composite z-score of 0.487.

In turn, `O=C(NCCN1CCOCC1)[C@@H]1c2ccccc2C(=O)N(Cc2ccccc2Cl)[C@H]1c1ccc(CO)cc1` yielded a composite z-score of 0.667.

In turn, `CCCCCN1CC=CC23O[C@@H]4/C=C\CCCOC(=O)C4[C@H]2C(=O)N(C(C)CO)[C@@H]3C1=O` (stereo not given in full) displayed a composite z-score of 0.839.

`COc1ccc(CCNC(=O)[C@@H]2c3ccccc3C(=O)N(C3CCCCC3)[C@H]2c2ccc(CO)cc2)cc1` showed a composite z-score of 0.608.

`C=CCNC(=O)[C@H]1[C@@H]2C(=O)O[C@@H](c3ccccc3)[C@@H](c3ccccc3)N2[C@@H](c2ccccc2OCCO)[C@]12C(=O)N(C(=O)OCCOC)c1ccc(C#CC3(O)CCCCCC3)cc12`: the composite z-score amounted to 0.309.

In turn, `C#Cc1cc2ccccc2oc1=O` gave a composite z-score of 0.637.

The compound `CCCC=C(CCC)[C@@H](NS(=O)(=O)CC12CCC(CC1=O)C2(C)C)c1ccc(C(=O)OC)cc1` (stereo not given in full) registered a composite z-score of -0.0343.
